Source: PubChem BioAssay (EPA / NIEHS)
Results filed as inconclusive are left out. The source made the active and inactive calls. How the source made its calls, unless noted: active means hit-call score of the fitted dose curve at least 0.9, where 1 is the maximum; inactive means score below 0.9.

Experiments:
[1] = CCTE_Shafer_MEA_acute_burst_duration_mean: CCTE's Neural Acute Assay for Mean Burst Duration, Shafer Lab (AID 2284014);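 further: hits are decreases in mean burst duration relative to DMSO controls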
Outline: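 Mean burst duration was compared between a 40 min baseline and a 40 min recording in the presence of compound (0.03-40 uM, 37 C), giving percent change per well. Cultures were rat cortical neurons at DIV 13 or 15; wells needed ≥10 active electrodes.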

[2] = CCTE_Shafer_MEA_acute_per_burst_spike_number_mean: CCTE's Neural Acute Assay for Average Number of Spikes Per Burst, Shafer Lab (AID 2284015);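 further: hits are decreases in mean spikes per burst versus baseline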
Outline: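 Read-out: percent change in mean spikes per burst, each well's post-exposure 40-min recording versus its own 40-min baseline. Rat cortical cultures, DIV 13 or 15, compounds 0.03-40 uM; DMSO is negative control, loss-of-signal fitting.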

[3] = CCTE_Shafer_MEA_acute_interburst_interval_mean: CCTE's Neural Acute Assay for Mean Interburst Interval, Shafer Lab (AID 2284016);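 further: percent change of mean interburst interval versus each well's own pre-dose baseline; curves fitted for decrease in interburst interval relative to DMSO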
Outline: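 Rat cortical cultures, DIV 13/15; 20 min equilibration, 40 min baseline, compound 0.03-40 uM, 40 min re-recording, 37 C. Spikes detected at 8x rms noise (300-5000 Hz band-pass). Endpoint: % change in interburst interval, fitted in loss direction vs DMSO.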

[4] = CCTE_Shafer_MEA_acute_burst_percentage_mean: CCTE's Neural Acute Assay for Percentage of Spikes in a Burst, Shafer Lab (AID 2284017);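 further: curve fitted for loss of signal so potency reflects decreased burst percentage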
Outline: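 Rat cortical cultures, DIV 13/15, 37 C. Spikes detected at 8x rms noise (300-5000 Hz band-pass). Burst spikes/total spikes averaged across electrodes per well; % change post- vs pre-treatment (40 min each), loss-of-signal fit vs DMSO.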

[5] = CCTE_Shafer_MEA_acute_burst_percentage_std: CCTE's Neural Acute Assay for Standard Deviation of Burst Percentage, Shafer Lab (AID 2284018);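 further: fitted in the negative direction so actives lower burst percentage SD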
Outline: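 Value is percent change from baseline in the across-electrode SD of spikes-in-bursts percentage, wells with >/= 10 active electrodes. Acute 40-min exposure to 0.03-40 uM on DIV 13 or 15 rat cortical cultures, recorded at 37 C after 40-min baseline.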

[6] = CCTE_Shafer_MEA_acute_per_network_burst_spike_number_mean: CCTE's Neural Acute Assay for Average Number of Spikes in a Network Burst, Shafer Lab (AID 2284019)
Outline: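 Percent change from baseline in mean spikes per network burst, spikes detected at 8x rms noise. Each compound at 0.03-40 uM in at least three wells of rat cortical cultures, recorded 40 min before and 40 min during exposure.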

[7] = CCTE_Shafer_MEA_acute_per_network_burst_spike_number_std: CCTE's Neural Acute Assay for Standard Deviation of Number of Spikes in a Network Burst, Shafer Lab (AID 2284020);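 further: fitted for decrease in spike-number SD versus DMSO so actives lower it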
Outline: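 Endpoint: percent change from 40 min baseline in standard deviation of spikes per network burst, after 40 min compound exposure (0.03-40 uM, 37 C). Cortical rat neurons on MEA at DIV 13 or 15; spikes detected at 8x rms noise, 300-5000 Hz band-pass.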

[8] = CCTE_Shafer_MEA_acute_per_network_burst_electrodes_number_mean: CCTE's Neural Acute Assay for Mean Number of Electrodes in a Network Burst, Shafer Lab (AID 2284021);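 further: curves fitted for decreases only so hits reduce electrodes per burst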
Outline: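 Rat primary cortical neurons on 48-well MEAs, DIV 13 or 15, were treated at 0.03-40 uM. Spikes were detected at 8x rms noise and recorded at 37 C. The mean electrodes per network burst in a 40 min exposure recording was expressed as percent change from a 40 min baseline.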

[9] = CCTE_Shafer_MEA_acute_network_burst_percentage: CCTE's Neural Acute Assay for Percentage of Network Bursts, Shafer Lab (AID 2284022);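 further: curves fitted for loss so actives lower network burst percentage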
Outline: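 Rat primary cortical neuron networks on 48-well MEA plates, DIV 13 or 15, treated acutely with compound (0.03-40 uM, at least three wells). Percent of spikes within network bursts compared between 40-min recordings before and during exposure at 37 C, expressed as percent change.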

[10] = CCTE_Shafer_MEA_acute_cross_correlation_HWHM: CCTE's Neural Acute Assay for Cross Correlation at Half Width at Half Maximum, Shafer Lab (AID 2284026);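 further: percent change per well from pre-dose baseline in spike cross-correlogram half width; hits are a decrease in cross-correlogram half width relative to DMSO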
Outline: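 Rat primary cortical neurons on 48-well MEA plates; 40-min baseline and 40-min post-exposure recordings at 37 C on DIV 13 or 15, compounds 0.03-40 uM. Spikes detected at 8x rms noise; percent change in cross-correlogram HWHM per well vs baseline.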

[11] = CCTE_Shafer_MEA_acute_synchrony_index: CCTE's Neural Acute Assay for Synchrony, Shafer Lab (AID 2284027);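 further: network synchrony index of spontaneous spiking in primary rat cortical neurons on MEAs; fitted for loss of signal so actives lower synchrony relative to DMSO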
Outline: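 Rat cortical cultures, DIV 13/15; spikes detected at 8x rms noise, 300-5000 Hz band-pass. Compound 0.03-40 uM, ≥3 wells; 40-min pre- and post-exposure recordings, 37 C. Readout: % change in synchrony index; loss-of-signal fit vs DMSO.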

[12] = CCTE_Shafer_MEA_acute_AB: CCTE's Alamar Blue Assay for Cytotoxicity in the Neural Acute Assay, Shafer Lab (AID 2284069; active means hit-call score of the fitted dose curve at least 0.9, where 1 is the maximum;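 further: active compounds lower the viability signal compared with DMSO wells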)
Outline: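 Metabolic activity in chemically exposed rat cortical neurons (MEA cultures, day 13/15 post-plating) measured via CellTiter Blue resazurin reduction, 544/590 nm fluorescence; fitted relative to DMSO, with signal loss indicating reduced viability.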

[13] = CCTE_Shafer_MEA_acute_LDH: CCTE's Lactate Dehydrogenase Assay for Cytotoxicity in the Neural Acute Assay, Shafer Lab (AID 2284086; active means hit-call score of the fitted dose curve at least 0.9, where 1 is the maximum;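 further: active means LDH release rises above DMSO vehicle level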)
Outline: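 LDH absorbance at 490 nm in medium taken right after 40-min compound exposure; rat primary cortical neuron networks on MEA plates, days post-plating 13 or 15. Increase over DMSO baseline scored as cytotoxicity.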

[14] = read-out: Monokine induced gamma interferon (MIG), CXCL9 (gene 4283); assay: BSK_KF3CT_MIG: BioMAP Diversity Plus: KF3CT Assay for Monokine induced gamma interferon (MIG) Biomarker Activity (AID 2284248); conditions: primary human keratinocytes with fibroblasts
Outline: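 Human keratinocyte–foreskin fibroblast co-culture; MIG measured by ELISA 24 h after chemical dosing, fitted upward versus DMSO. Cytotoxicity was assessed in parallel cultures by SRB total-protein staining read at 560 nm.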

[15] = read-out: Collagen I, COL1A1 (gene 1277); assay: BSK_hDFCGF_CollagenI: BioMAP Diversity Plus: hDFCGF Assay for Collagen I Biomarker Activity (AID 2284250); conditions: primary human foreskin fibroblasts
Outline: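 ELISA read-out of Collagen I in human dermal foreskin fibroblast cultures, 24 h after dosing. Gain of signal versus DMSO vehicle defines activity.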

[16] = read-out: Interferon-inducible T-cell alpha chemoattractant (ITAC), CXCL11 (gene 6373); assay: BSK_hDFCGF_ITAC: BioMAP Diversity Plus: hDFCGF Assay for Interferon-inducible T-cell alpha chemoattractant (ITAC) Biomarker Activity (AID 2284251); conditions: primary human foreskin fibroblasts
Outline: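 I-TAC levels were read by ELISA on human dermal foreskin fibroblast primary cultures 24 h after dosing, analysed against DMSO in the positive direction. Cytotoxicity was assessed alongside by sulforhodamine B total-protein staining.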

[17] = read-out: Plasminogen activator inhibitor-1 (PAI1), SERPINE1 (gene 5054); assay: BSK_KF3CT_PAI1: BioMAP Diversity Plus: KF3CT Assay for Plasminogen activator inhibitor-1 (PAI1) Biomarker Activity (AID 2284252); conditions: primary human keratinocytes with fibroblasts
Outline: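 Keratinocyte + dermal fibroblast co-culture (human primary); 24 h post-dose; PAI-1 by ELISA; gain-of-signal fit vs DMSO control.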

[18] = read-out: Interleukin-8 (IL8), CXCL8 (gene 3576); assay: BSK_KF3CT_IL8: BioMAP Diversity Plus: KF3CT Assay for Interleukin-8 (IL8) Biomarker Activity (AID 2284254); conditions: primary human keratinocytes with fibroblasts
Outline: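 Human keratinocyte/foreskin fibroblast co-culture dosed 24 h; IL-8 measured by ELISA relative to DMSO. Parallel cultures stained with SRB for total protein to flag cytotoxicity.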

[19] = read-out: Intercellular Adhesion Molecule 1 (ICAM1), ICAM1 (gene 3383); assay: BSK_BE3C_ICAM1: BioMAP Diversity Plus: BE3C Assay for Intercellular Adhesion Molecule 1 (ICAM1) Biomarker Activity (AID 2284278); conditions: primary human bronchial epithelial cells;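 further: cell-surface ICAM-1 protein level quantified by ELISA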
Outline: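 ELISA read-out of ICAM-1 on human lung bronchial epithelial primary cells, 24 h post-dosing; positive-direction curve fit, DMSO = baseline. SRB total-protein staining of parallel cultures flagged overt cytotoxicity.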

[20] = read-out: Interferon-inducible T-cell alpha chemoattractant (ITAC), CXCL11 (gene 6373); assay: BSK_BE3C_ITAC: BioMAP Diversity Plus: BE3C Assay for Interferon-inducible T-cell alpha chemoattractant (ITAC) Biomarker Activity (AID 2284279); conditions: primary human bronchial epithelial cells
Outline: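 BE3C cells (human primary bronchial epithelium), 24 h compound exposure, I-TAC by ELISA, DMSO = negative control/baseline, positive fitting direction.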

[21] = read-out: Interleukin-8 (IL8), CXCL8 (gene 3576); assay: BSK_BE3C_IL8: BioMAP Diversity Plus: BE3C Assay for Interleukin-8 (IL8) Biomarker Activity (AID 2284280); conditions: primary human bronchial epithelial cells
Outline: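 Primary human bronchial epithelial cells (BE3C system) were exposed to test chemical for 24 h, and IL-8 levels were then measured by ELISA. Activity was fitted in the positive (gain-of-signal) direction against a DMSO negative-control baseline.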

[22] = read-out: Epidermal growth factor receptor (EGFR), EGFR (gene 1956); assay: BSK_BE3C_EGFR: BioMAP Diversity Plus: BE3C Assay for Epidermal growth factor receptor (EGFR) Biomarker Activity (AID 2284281); conditions: primary human bronchial epithelial cells
Outline: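 Human primary bronchial epithelial cells were exposed to compound for 24 h, and cell-surface EGFR was then quantified by ELISA. Activity was fitted in the positive direction against the DMSO vehicle baseline.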

[23] = read-out: KRT18 (gene 3875); assay: BSK_BE3C_Keratin818: BioMAP Diversity Plus: BE3C Assay for Keratin 818 Biomarker Activity (AID 2284282); conditions: primary human bronchial epithelial cells
Outline: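 ELISA read-out of Keratin 8/18 in BE3C human bronchial epithelial cultures, 24 h post-dosing; positive-direction fit vs DMSO baseline.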

[24] = read-out: Matrix Metallopeptidase 9 (MMP9), MMP9 (gene 4318); assay: BSK_BE3C_MMP9: BioMAP Diversity Plus: BE3C Assay for Matrix Metallopeptidase 9 (MMP9) Biomarker Activity (AID 2284283); conditions: primary human bronchial epithelial cells
Outline: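 Human primary bronchial epithelial cells exposed 24 h to compound. MMP9 quantified by ELISA. SRB total-protein staining of parallel cultures assesses cytotoxicity. Positive-direction fit relative to DMSO.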

[25] = read-out: Plasminogen activator inhibitor-1 (PAI1), SERPINE1 (gene 5054); assay: BSK_CASM3C_PAI1: BioMAP Diversity Plus: CASM3C Assay for Plasminogen activator inhibitor-1 (PAI1) Biomarker Activity (AID 2284284); conditions: primary human coronary artery smooth muscle cells;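 further: PAI-1 protein level measured by ELISA 24 h after dosing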
[26] = read-out: Monocyte Chemoattractant Protein-1 (MCP1), CCL2 (gene 6347); assay: BSK_hDFCGF_MCP1: BioMAP Diversity Plus: hDFCGF Assay for Monocyte Chemoattractant Protein-1 (MCP1) Biomarker Activity (AID 2284285); conditions: primary human foreskin fibroblasts
Outline: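 MCP-1 ELISA readout was taken 24 hours after dosing primary human dermal fibroblasts in the hDFCGF system, with DMSO as baseline. Parallel sulforhodamine B staining of total protein tracked overt cytotoxicity.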

[27] = read-out: Intercellular Adhesion Molecule 1 (ICAM1), ICAM1 (gene 3383); assay: BSK_hDFCGF_ICAM1: BioMAP Diversity Plus: hDFCGF Assay for Intercellular Adhesion Molecule 1 (ICAM1) Biomarker Activity (AID 2284287); conditions: primary human foreskin fibroblasts
Outline: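 ICAM-1 ELISA readout 24 h after dosing, DMSO as baseline, in human dermal foreskin fibroblast cultures. Cytotoxicity checked in parallel wells by SRB staining (0.1% SRB, 10% TCA fixation, 560 nm).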

[28] = read-out: TIMP metallopeptidase inhibitor 2 (TIMP2), TIMP2 (gene 7077); assay: BSK_hDFCGF_TIMP2: BioMAP Diversity Plus: hDFCGF Assay for TIMP metallopeptidase inhibitor 2 (TIMP2) Biomarker Activity (AID 2284289); conditions: primary human foreskin fibroblasts
Outline: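 Primary human foreskin fibroblasts in the hDFCGF system, dosed for 24 h; TIMP-2 level measured by ELISA, fitted in the positive direction against DMSO; cytotoxicity checked in parallel by sulforhodamine B total protein staining.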

[29] = read-out: Thrombomodulin, THBD (gene 7056); assay: BSK_LPS_Thrombomodulin: BioMAP Diversity Plus: LPS Assay for Thrombomodulin Biomarker Activity (AID 2284296); conditions: primary human HUVEC with PBMC
Outline: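 Thrombomodulin on the surface of LPS-activated endothelial/PBMC co-cultures was quantified by ELISA at 24 hours post-dosing, with DMSO as baseline. Parallel SRB total-protein staining flagged overt cytotoxicity.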

[30] = read-out: CD69, CD69 (gene 969); assay: BSK_LPS_CD69: BioMAP Diversity Plus: LPS Assay for CD69 Biomarker Activity (AID 2284303); conditions: primary human HUVEC with PBMC
Outline: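 CD69 surface levels were read by ELISA after 24 h chemical treatment of an LPS-stimulated HUVEC plus PBMC co-culture; positive-direction fit against DMSO vehicle.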

For `CCCC[N+](CCCC)(CCCC)CCCC`, the AC50 [1] was 9.59 µM (active), the AC50 [2] was 5.44 µM (active) and the AC50 [3] was 9.27 µM (active). For the same molecule, the AC50 [4] was 9.71 µM (active), the AC50 [5] was 23.2 µM (active) and the outcome [6] was “inactive”. The AC50 [7] was 5.6 µM (active), the outcome [8] was “inactive” and the AC50 [9] was 6.81 µM (active). For the same molecule, the AC50 [10] was 2.98 µM (active), the AC50 [11] was 9.18 µM (active) and the outcome [12] was “inactive”. For the same molecule, the outcome [13] was “inactive”, the outcome [14] was “inactive” and the outcome [15] was “inactive”. The outcome [16] was “inactive”, the outcome [17] was “inactive” and the outcome [18] was “inactive”. The outcome [19] was “inactive”, the outcome [20] was “inactive” and the outcome [21] was “inactive”. The outcome [22] was “inactive”, the outcome [23] was “inactive” and the outcome [24] was “inactive”. For the same molecule, the outcome [25] was “inactive”, the outcome [26] was “inactive” and the outcome [27] was “inactive”. The outcome [28] was “inactive”, the outcome [29] was “inactive” and the outcome [30] was “inactive”.
